Data taken from PubChem BioAssay AID1347055 (National Center for Advancing Translational Sciences (NCATS), 2019).
Hit rate of the full screen: of about 54,000 compounds, about 120 (0.22%) were called active. Inconclusive results (about 8%) are left out. This is one part of a sample in which actives are shown more often than they occur. Calls come from the whole dose curve; as a rule, active = well fitted inhibition curve with a large enough effect; inconclusive = small, poorly fitted or top-dose-only effect, or effect the other way; inactive = flat fitted curve, though single readings scatter.

biological target: Fumarate hydratase, mitochondrial (Homo sapiens) (UniProt P07954); assay: Identification of activators of human fumarate hydratase by quantitative high-throughput screening; details: FH coupled MDH/diaphorase resazurin fluorescence, 15 min; series mostly up to 79.9 µM; note: the screen sought activators but most active calls are inhibition curves; nearly all actives have a fitted effect of over 45% in size
Sequence (P07954 whole entry, looked up): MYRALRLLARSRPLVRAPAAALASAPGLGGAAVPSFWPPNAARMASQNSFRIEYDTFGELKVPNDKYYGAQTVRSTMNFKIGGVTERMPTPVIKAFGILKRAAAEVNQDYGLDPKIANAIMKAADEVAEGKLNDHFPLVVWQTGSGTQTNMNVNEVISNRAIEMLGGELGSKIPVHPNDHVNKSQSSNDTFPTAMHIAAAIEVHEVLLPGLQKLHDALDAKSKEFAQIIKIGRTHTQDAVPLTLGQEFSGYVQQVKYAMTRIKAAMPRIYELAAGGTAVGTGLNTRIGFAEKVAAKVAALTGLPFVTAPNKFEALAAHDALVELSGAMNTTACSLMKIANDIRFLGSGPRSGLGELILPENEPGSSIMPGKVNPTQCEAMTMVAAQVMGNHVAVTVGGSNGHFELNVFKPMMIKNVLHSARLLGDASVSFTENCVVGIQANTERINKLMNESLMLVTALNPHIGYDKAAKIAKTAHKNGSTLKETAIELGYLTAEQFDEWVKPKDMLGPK
Text: Fumarate hydratase (FH) is a metabolic enzyme that is part of the Krebs-cycle, and reversibly catalyzes the hydration of fumarate to malate. Mutations of the FH gene have been associated with fumarate hydratase deficiency (FHD), hereditary leiomyomatosis, renal cell cancer (HLRCC), and other diseases. Currently there are no high-quality small molecule probes for studying human fumarate hydratase. To address this, we developed a quantitative high throughput screening (qHTS) FH assay and screened a total of 57,037 compounds in dose-response. While no inhibitors of FH were confirmed, a series of phenyl-pyrrolo-pyrimidine-diones (12 compounds) were identified as activators of human fumarate hydratase. […] The binding of two compounds from the series to human fumarate hydratase was confirmed by microscale thermophoresis. The low hit rate in this screening campaign confirmed that FH is a "tough target" to modulate, and the small molecule activators of human fumarate hydratase reported here may serve as a starting point for further optimization and development into cellular probes of human FH and potential drug candidates.
For primary high-throughput screen, 3 ul of FH solution (containing 13.33nM human fumarate hydratase, 13.33IU/ml malic dehydrogenase, 0.2mM NAD, 0.067mg/ml diaphorase and 0.067mM resazurin in the assay buffer (50 mM Tris pH 8.0, 5 mM MgCl2, 0.01% Brij 3) was dispensed into each well in a black solid bottom 1536-well assay plate (Greiner Bio-One) using a BioRAPTR FRD dispenser (Beckman Coulter, Brea, CA). A 1536-well pintool dispenser outfitted with 20 nl pins (Wako Automation, San Diego, CA) was used to transfer 20 nL of DMSO-solubilized compound (Cherrypick plates) to each 1536-well assay plate. Each compound was screened at five concentrations: 15 nM, 151 nM, 1.5 uM, 15.4 uM, 76.9 uM. Following compound transfer, plates were incubated in room temperature for 10 minutes. 1 uL of substrate solution containing fumaric acid (160 uM) was dispensed via BioRAPTR FRD to initiate the reaction. Plates were immediately transferred to a ViewLux microplate imager (PerkinElmer, Waltham, MA), and any resulting resorufin fluorescence was measured (exitation/emission, 525/598 nm) at 0 and 15 minutes. The exposure time is 1 second. Fluorescence from each well was normalized using enzyme-free and DMSO-treated control wells on each plate, and changes in fluorescence (delta RFU) were calculated using the difference in fluorescent signal for each well at 15 minutes versus 0 minutes.
% is set by controls: 0 for no effect and ±100 for the full control effect.

Structure (SMILES)	activity change, negative = inhibition
Cc1cc(NC(=O)CC(C)C)cc(-c2nc3ncccc3o2)c1O	inactive
C/C=C(\C)C1C(C)=CC2CCC(OS(=O)(=O)O)C(C)C2C1/C=C/C=C/C(=O)O (stereo not drawn)	inactive
C/C=C(\C)C(=O)OC1C=C(C)CC(OC(=O)c2ccc(O)cc2)C2C1(C)CCC2(O)C(C)C (stereo not drawn)	inactive
CC(O)C1CCC2C3CCC4CC(OC5OC(C(=O)O)C(O)C(O)C5O)CCC4(C)C3CCC12C (stereo not drawn)	inactive
NC(=O)c1cnc(NCCc2ccc(O)c(Cl)c2)nc1NCc1ccccc1	inactive
COCCNS(=O)(=O)c1cc(-c2nn3c(C)nnc3c3ccccc23)ccc1C	inactive
COc1ccc(Cn2c(=O)n(-c3ccccc3C)c(=O)c3c4c(sc32)CN(C(C)=O)CC4)cc1	inactive
CC(C)CC(=O)O[C@@H]1O[C@H](CO)[C@@H](O[C@H]2O[C@H](C)[C@@H](N[C@H]3C=C(CO)[C@@H](O[C@H]4O[C@H](CO)[C@@H](O[C@H]5O[C@H](CO)[C@@H](O[C@H]6O[C@H](CO)[C@@H](O)[C@H](O)[C@H]6O)[C@H](O)[C@H]5O)[C@H](O)[C@H]4O)[C@H](O)[C@H]3O)[C@H](O)[C@H]2O)[C@H](O)[C@H]1O	inactive
O=S(=O)(c1ccc(Cl)cc1)c1nnn2c1nc(NC1CCCC1)c1sccc12	inactive
CC(=O)N1CCc2cc(S(=O)(=O)NC(Cc3ccccc3)C(=O)NCc3ccc(C)cc3)ccc21 (stereo not drawn)	inactive
CCOc1ccc(CNC(=O)c2cc(-c3ccc(Cl)s3)nc3ccccc23)cc1	inactive
C[C@@H]1COCCN1c1cc(C2(S(C)(=O)=O)CC2)nc(-c2cccc3[nH]ccc23)n1	inactive
CC/C(=C(/CC)c1ccc(O)c(CN(CC)CC)c1)c1ccc(O)c(CN(CC)CC)c1	inactive
Cc1cc(C)c(-n2cc(C)c3c(Cl)nc(C)nc32)c(C)c1	inactive
Cc1cc(C)c2oc(C(=O)Nc3ccc(S(=O)(=O)N(C)c4ccccc4)cc3)cc(=O)c2c1	inactive
Cc1ccc(S(=O)(=O)NCc2nc3nc(C)cc(C)n3n2)cc1	inactive
C/C=C/C=C/[C@@H]1O[C@](O)([C@H](CC)C(=O)NC/C=C/C=C(\C)[C@@H](OC)[C@@H](C)[C@@H]2O[C@H](/C=C/C=C/C=C(\C)C(=O)c3c(O)ccn(C)c3=O)[C@H](O)[C@@H]2O)[C@H](O)[C@H](O)C1(C)C	inactive
CC(O)/C=C/C1(O)C2(C)COC1(C)CC(O)C2 (stereo not drawn)	inactive
Cc1ccc(S(=O)(=O)N2CCC(C(=O)Nc3cc(C)ccc3C)CC2)cc1	inactive
CC(O)COc1ccccc1 (stereo not drawn)	inactive
CSc1ccc(CCNC(=O)c2cc(C)nc3c2c(C)nn3-c2cccc(F)c2)cc1	inactive
COc1ccc(-c2cn3c(C)c(C(=O)Nc4cc(C)cc(C)c4)sc3n2)cc1	inactive
CCC1OC(=O)C(C)CC(C)C(=O)/C(C)=C/C(C)C(=O)/C=C/C1(C)O (stereo not drawn)	inactive
CNc1ccc(-c2nc(-c3ccccc3C)no2)cc1[N+](=O)[O-]	inactive
COc1ccc(OC)c(CNC(=O)c2c3c(nc4ccccc24)C(=O)N(C2CCCCC2)C3)c1	inactive
Cc1cc(C)c2sc(NC(=O)c3ccc(S(=O)(=O)N4CCCC4)cc3)nc2c1	inactive

Structure (SMILES)	activity change, negative = inhibition
CC(=O)O[C@@H]1c2c3c(cc(O)c2C(=O)O[C@@H]1C)O[C@@]1(C)[C@@H](O)C[C@H]2C(C)(C)C(=O)C=C[C@]2(C)[C@@H]1C3	inactive
CC1CC2C3CCC4=CC(=O)C=C[C@]4(C)[C@@]3(F)[C@@H](O)C[C@]2(C)[C@@]1(O)C(=O)CO (stereo partly drawn)	inactive
CC(=O)N1CCCc2cc(S(=O)(=O)N3CCC(C(=O)NCc4ccc(C)cc4)CC3)ccc21	inactive
COc1ccc(N2CCN(C(=O)c3c(C)oc4nc(C)nc(N5CCCC5)c34)CC2)cc1	inactive
CNC(=O)c1ccc(-c2nc(CN3CCc4ccccc43)c(C)o2)cc1	inactive
COc1ccc(Cc2nc3ccc(C(=O)NCc4ccccc4Cl)cc3o2)cc1	inactive
Cc1nc2c(C(F)(F)F)cccc2nc1-c1ccc(-c2cccc(S(C)(=O)=O)c2)cc1	inactive
CC(CCC1(O)OC2CC3C4CC=C5C[C@@H](O[C@@H]6O[C@H](CO)[C@@H](O[C@@H]7O[C@@H](C)[C@H](O)[C@@H](O)[C@H]7O)[C@H](O)[C@H]6O[C@@H]6O[C@@H](C)[C@H](O)[C@@H](O)[C@H]6O)CC[C@]5(C)C4CC[C@]3(C)[C@@]2(O)[C@@H]1C)CO[C@@H]1O[C@H](CO)[C@@H](O)[C@H](O)[C@H]1O (stereo partly drawn)	0.389% [at 20.6 µM] (inactive)
Cn1c(=O)c2c(n3c4ccccc4nc13)NC(=O)CC2c1cccc(Cl)c1 (stereo not drawn)	inactive
C/C1=C\CC(C)(C)/C=C/C/C(C(=O)O)=C/CC1	inactive
O=C(Nc1ccc2nc(SCC(=O)N3CCCc4ccccc43)sc2c1)c1ccc(F)cc1	inactive
NC1CCC(Nc2cc(-c3cccc(NCc4cccc(F)c4)n3)c(Cl)cn2)CC1 (stereo not drawn)	inactive
COc1ccc(NC(=O)CCN2CCN(CCO)CC2)cc1	inactive
O=C(Nc1ccc2nc(SCC(=O)N3CCCc4ccccc43)sc2c1)c1ccc(Cl)cc1	inactive
CCCN(C(=O)Cn1ncc2c([nH]c3ccc(C)cc32)c1=O)c1ccccc1C	inactive
COc1ccc(NC(=O)C(c2ccccc2)N2Cc3ccccc3C2=O)cc1 (stereo not drawn)	inactive
COc1ccccc1-c1c[nH]c2ncc(-c3cncc(C(=O)N(C)C)c3)cc12	inactive
CC1CCC2C(C)(C)C(O)CCC2(C)C12Cc1c(O)cc3c(c1O2)CN(C(CCC(N)=O)C(=O)O)C3=O (stereo not drawn)	inactive
COC(=O)c1cc(NC(=O)c2cnc(SC)nc2-c2ccccc2)cc(C(=O)OC)c1	inactive
O=C(CN1C(=O)COc2ccc(S(=O)(=O)N3CCOCC3)cc21)N1CCN(c2cccc(Cl)c2)CC1	inactive
CN(Cc1ccccc1)C(=O)CCS(=O)(=O)c1cc(Br)cc2c1N(C(=O)C1CC1)CC2	inactive
Cc1ccccc1C#Cc1ccc(CCC(=O)O)cc1	inactive
CC1(C)CCC2(C(=O)OC3OC(COC4OC(CO)C(O)C(O)C4O)C(O)C(O)C3O)CCC3(C)C(=CCC4C5(C)CCC(O)C(C)(C(=O)O)C5CCC43C)C2C1O (stereo not drawn)	inactive
CCOc1cc(/C=C(\C#N)C(=O)Nc2ccccc2C)ccc1OCc1cc(=O)n2nc(CC)sc2n1	inactive
CC(C)C1=CC2C(CC[C@]2(C)O)[C@](C)(O)CC1 (stereo partly drawn)	inactive
O=C(Cn1c(=O)n(Cc2cccs2)c(=O)c2cccnc21)Nc1ccc(F)cc1	inactive

Structure (SMILES)	activity change, negative = inhibition
COC(=O)c1[nH]c(=O)c2ccccc2c1-c1ccc[nH]1	inactive
CC(=O)O[C@@H]1CC2C(C)(C)C(=O)C=C[C@]2(C)C2CC[C@]3(C)C(=CC(=O)[C@@H]3c3ccoc3)[C@@]21C (stereo partly drawn)	inactive
CCOC(=O)c1ccc(NC(=O)c2c(NCc3cccs3)sc3c2CCCC3)cc1	inactive
CCc1ccc(CN(Cc2ccco2)C(=O)c2ccccc2Cl)cc1	inactive
C[C@H]1CC[C@@]2(OC1)O[C@H]1CC3C4CC[C@H]5C[C@@H](O)CC[C@]5(C)C4CC(=O)[C@]3(C)[C@H]1[C@@H]2C (stereo partly drawn)	inactive
Cc1nc2nc(NCc3cccc(Br)c3)[nH]n2c(=O)c1Cc1ccccc1	inactive
COc1cc(OC)c(NC(=O)c2ccc(Cc3cc4c(cc3C)C(C)(C)CCC4(C)C)o2)c(OC)c1	inactive
Cc1cc(Br)ccc1NC(=O)Cn1cnc2sc(C)c(S(=O)(=O)N3CCN(C)CC3)c2c1=O	inactive
CC(=O)[C@@H]1C[C@H](C(C)(C)O[C@@H]2O[C@H](CO)[C@@H](O)[C@H](O)[C@H]2O)CC[C@@]2(CO)OC(=O)C[C@@H]12	inactive
Fc1ccc(-c2nc(-c3ccccc3F)[nH]c2-c2ccncc2)cc1	inactive
CCN(Cc1ccccc1)C(=O)CCS(=O)(=O)c1ccc2c(c1)oc(=O)n2C	inactive
CC(C)CC(c1c(O)c(C=O)c(O)c(C=O)c1O)C1CCC(C)(O)C2CC(C(C)(C)O)CCC12C (stereo not drawn)	inactive
CC(F)(F)CN1CCOc2c(nn(-c3ccccc3Cl)c2-c2ccc(Cl)cc2)C1=O	inactive
C=C1CCC2C(C)(COC(C)=O)CCCC2(C)C1CCC(C)CC(=O)O (stereo not drawn)	inactive
CCOc1cc(C(=O)NCCc2csc3nc(-c4ccc(C)cc4)nn23)cc(OCC)c1OCC	inactive
C/C=C(/COC(=O)/C(C)=C/C)C(=O)OC/C=C/c1ccc(OC)cc1	-4.5% [at 53.3 µM] (inactive)
CO[C@H]1C[C@@H]2CC[C@@H](C)[C@@](O)(O2)C(=O)C(=O)N2CCCC[C@H]2C(=O)O[C@H]([C@H](C)C[C@H]2CC[C@@H](OP(C)(C)=O)[C@H](OC)C2)CC(=O)[C@H](C)/C=C(\C)[C@@H](O)[C@@H](OC)C(=O)[C@H](C)C[C@H](C)/C=C/C=C/C=C/1C	inactive
CCOc1ccc(S(=O)(=O)N2CCCCCC2)c2ccccc12	inactive
Cc1ccc(-c2nnc3c4ccccc4c(C)nn23)cc1NC(=O)c1cccc(Br)c1	inactive
COc1cc(O)c(C(=O)CCc2ccc(O)cc2)c(O[C@@H]2O[C@H](CO)[C@@H](O)[C@H](O)[C@H]2O)c1	inactive
Cc1cc(C)c(NC(=O)c2cc3sc(Cl)cc3n2C)c(C)c1	inactive
O=C(O)CC1CCC(c2ccc(-c3ccc(Nc4ccc(C(F)(F)F)nc4)cn3)cc2)CC1 (stereo not drawn)	inactive
COc1ccc(C)cc1NC(=O)COCc1cc(-c2cccs2)on1	inactive
CCOc1ccccc1N(C)C(=O)c1cc2c(s1)-c1ccccc1OC2	inactive
CCOC(=O)CNc1nc2ccccc2n2c(C)nnc12	inactive
CC1CCC2C(C(=O)O)=CC3C(O)C(C)(C)CC123 (stereo not drawn)	inactive
